According to PubChem BioAssay AID743269 (The Scripps Research Institute Molecular Screening Center, 2014):
Out of some 370,000 compounds screened, about 2,400 (0.65%) were called active. Many of the other results were omitted from the sample, so actives are more common in it than they were. A number with no mark means an inactive call.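 How the source made its calls: active means inhibition above the screen-wide mean plus 3 SD (cut at about 13% in these data); inactive means the rest.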

The molecules below were run on HIV-1 integrase (with human LEDGF/p75) (assay: blockers of LEDGF/p75-dependent integrase strand transfer – biochemical, TR-FRET, high throughput, primary screen (AID 743269;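 further: signal is the Cy5 over europium emission ratio at 671 and 618 nm; 0% = plate median of compound wells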)). Settings: TR-FRET IN-LEDGF/p75 DNA integration, Eu/Cy5; at 3.7 µM; hits give high values.

Compound	inhibition
Brc1ccc2c(c1)CNCc1cnnn1-2	6.88%
CCOc1cccc(=NC2CCCCC2)c2c(C)[nH]c(C)c12	36.3% (active)
COc1cc(Cn2c(N)c(C(=O)NCc3ccco3)c3nc4ccccc4nc32)cc(OC)c1OC	1.57%
O=C(N/N=C/c1c(O)n(C2CC2)c(=S)[nH]c1=O)c1ccccc1	-7.23%
Cc1c(C(=O)O)cccc1-n1c(C)cc(/C=C2\C(=O)NC(=O)N(c3ccc4c(c3)OCO4)C2=O)c1C	15.4% (active)
CCOC(=O)c1cccc(C2=C(CNC(=O)c3ccncc3)[C@H]3CC[C@@H](C2)N3Cc2ccccc2)c1	-5.73%
Clc1ccc([C@@H]2CC3CCC2N3)cn1 (stereo not given in full)	4.15%
CCN(CC)C(=O)[C@@H]1C=C2c3cccc4[nH]c(Br)c(c34)C[C@H]2N(C)C1	1.36%
CCC(C)NC1(c2ccccc2)CCCCC1 (stereo not given)	2.52%
CCC(C)(O)C(=O)OC1C(=O)OC2CC3C(C)=CC(=O)C(O)C3(C)C3C4(O)OCC23C1C(C)C4O (stereo not given)	-3.3%
COc1ccc2c(c1)[C@@]13CCCCC1[C@@H](C2)NCC3 (stereo not given in full)	-1.92%
O=P(OC1=CCCCC1)(c1ccccc1)c1ccccc1	6.63%
CS(=O)(=O)N1CCC2CCNC2C1 (stereo not given)	-2.54%
Cc1cccc(-n2c(O)c(C=NC34CN5CN(CN(C5)C3)C4)c(=O)[nH]c2=O)c1	-3.72%
Cc1ccccc1CCC[C@@H](CC1CCCCC1)CN(C)C(=O)Oc1ccccc1	-1.47%
O=S(=O)(c1ccccc1)N1CCC2CCNC2C1 (stereo not given)	5.81%
Cc1ccnc(-n2c(C)cc(/C=C3\C(=O)NC(=S)N(C)C3=O)c2C)c1	1.59%
Cc1cc(N2CCNC[C@@H]2C)ccc1N1CC[C@H](O)C1	7.07%
CO[C@H]([C@H](C)/C=C/N(C)C=O)[C@@H](C)C(=O)CC[C@H](C)[C@H](O)[C@H](C)[C@H]1OC(=O)/C=C/C(C)=C/[C@H](O)[C@H](OC)C[C@@H]2C=CC[C@@H](C[C@H](OC)[C@@]3(CO3)[C@@H](OC)C[C@@H](OC)[C@@H]1C)O2	0.17%
CC(C)Nc1nc(Cl)nc(NC(C)C)n1	-1.42%
O=C1NC(=O)N(Cc2ccco2)C(=O)/C1=C\c1ccc(-c2ccc(F)cc2)o1	73.2% (active)
COP(=O)(Sc1ccccc1)C(Cc1ccccc1)NC(=O)OCc1ccccc1 (stereo not given)	4.08%
COc1cc(OC)cc(C(=O)NCCN2CCC3(CC2)C(=O)NCN3c2ccccc2)c1	4.72%
COc1ccc(N2C(=O)/C(=C/c3ccco3)C(=O)NC2=S)cc1	59.1% (active)
Cc1cc(/C=C2/C(=O)NC(=O)N(Cc3ccco3)C2=O)c(C)n1-c1ccc(C(=O)O)cc1	86% (active)
Cc1cc(C=C2C(=O)NC(=O)NC2=O)c(C)n1-c1ccncc1	3.8%
CCOC(=O)c1c(N)n(Cc2ccccc2)c2nc3ccccc3nc12	32.8% (active)
COC(=O)C(O)(c1ccc(NC(=O)c2ccco2)c(OC)c1)C(F)(F)F (stereo not given)	-2.33%
CCN1C(=O)C(=Cc2c(C)n(CC(=O)NCC3CCCO3)c3ccccc23)C(=O)N(CC)C1=S (stereo not given)	-2.24%
C[N+]12CN3CN(CN(C3)C1)C2	-0.49%
